Columns and labels:
Assay type in all cases: functional
[1] = tested on: Plasmodium falciparum; test: GSK_TCMDC: Inhibition of Plasmodium falciparum 3D7 in whole red blood cells, using parasite LDH activity as an index of growth. Test compounds present at 2uM
[2] = tested on: Plasmodium falciparum; test: GSK_TCMDC: Inhibition of Plasmodium falciparum Dd2 in whole red blood cells, using parasite LDH activity as an index of growth. Test compounds present at 2uM
[3] = tested on: HepG2; test: GSK_TCMDC: Percent inhibition of human HepG2 cell line. Test compounds present at 10uM.

Row | SMILES | Inhibition [1] [%] | Inhibition [2] [%] | Inhibition [3] [%]
1 | CC[C@H](NC(=O)c1c(CCCN2CCN(c3ccccc3)CC2)c(-c2ccccc2)nc2cc(O)ccc12)c1ccccc1 | 96 | 97 | 12
2 | CNc1nc(Nc2ccccc2C)nc2ccccc12.Cl | 100 | 81 | 17
3 | O=C(N[C@@H](Cc1ccccc1)C(=O)NC1CCCCCC1)c1ccc(O)c(-c2ccc(Cl)c(Cl)c2)c1 | 92 | 99 | 0
4 | COc1ccc(NC(=O)[C@H](CC(C)C)Nc2cc(C)nc(NCCOc3ccccc3)n2)cc1.O=C(O)C(F)(F)F | 100 | 65 | 0
5 | CN1CCN(CCCN(Cc2ccc(-c3cccc(CNC4CCCC4)c3)cc2)C(=O)Nc2ccccc2)CC1.O=C(O)C(F)(F)F | 92 | 76 | 28
6 | O=C(O)C(F)(F)F.O=S(=O)(NCCN1CCCC1)c1ccc(-c2ccc(CNCc3ccsc3)cc2)s1 | 99 | 40 | 31
7 | CC(C)CCNC(=O)[C@@H]1[C@H]2C(=O)N(C3CCCCC3)C(=O)[C@H]2[C@H]2C=C[C@@H]3C(c4ccc(C(C)(C)C)cc4)=NO[C@@H]3N21 | 96 | 48 | 0
8 | Cc1ccc2[nH]c3c(NCCCN(C)C)ncnc3c2c1 | 99 | 0 | 1
9 | Clc1ccc(Nc2nc(Nc3ccc(Cl)c(Cl)c3)nc(Sc3nc4ccccc4[nH]3)n2)cc1Cl | 99 | 100 | 10
10 | CS(=O)(=O)NCCCNCc1ccc(-c2cccc(-c3nc4cc(C(F)(F)F)ccc4[nH]3)c2)cc1.O=C(O)C(F)(F)F | 100 | 83 | 17
11 | COc1ccc(NC(=O)Nc2nc(-c3ccc(Cl)c(C)c3)cs2)cc1N1CCN(C)CC1.Cl | 99 | 89 | 9
12 | Nc1c2c(nc3ccc(C(=O)Nc4ccccc4)cc13)CCCC2 | 100 | 78 | 20
13 | O=C(O)C(F)(F)F.c1cc(CNCCc2ccncc2)cc(-c2ccc(-c3nc4ccccc4[nH]3)s2)c1 | 100 | 97 | 1
14 | CN(C)CCN(C)Cc1ccc(-c2ccc3c(Nc4ccc(F)cc4Cl)ccnc3c2)o1 | 100 | 100 | 31
15 | CCNc1cc(C(=O)NC(Cc2ccccc2)C(O)CNC(C)(C)CCCC(C)C)c(F)c(N2CCCS2(=O)=O)c1.O=CO (stereo unspecified) | 98 | 97 | 0
16 | COc1cc2nc(N(C)CC3COc4ccccc4O3)nc(N)c2cc1OC.Cl (stereo unspecified) | 94 | 26 | 11
17 | COc1cc(C(=O)NCCCN2CCN(c3cccc(Cl)c3)CC2)ccc1-c1nc2cc(Cl)c(F)cc2[nH]1 | 100 | 81 | 15
18 | CN1CCN(c2nc(NCCNc3ccc([N+](=O)[O-])cc3)c3ccccc3n2)CC1 | 90 | 25 | 37
19 | COc1ccc(CCNc2nc(N)c3cc(OC)c(OC)cc3n2)cc1.Cl | 100 | 1 | 16
20 | O=C(NC1CCCC1)c1ccc(N2CCC(NCc3cc4cc(Cl)ccc4[nH]3)CC2)cc1 | 91 | 0 | 21
21 | CN(C(=O)c1ccccc1)C1c2cc(C#N)ccc2OC(C)(C)C1O (stereo unspecified) | 97 | 4 | 8
22 | Cc1nnc2sc(-c3cccc(NC(=O)c4ccc(N5CCCCC5)c([N+](=O)[O-])c4)c3)nn12 | 87 | 20 | 3
23 | Cc1nnsc1C(=O)Nc1cccc(-c2ccc(-c3nc4cc(F)ccc4[nH]3)s2)c1 | 89 | 22 | 62
24 | C=CCN1C(=O)CN(S(=O)(=O)c2ccc(-n3nc(C)cc3C)cc2)C1=S | 93 | 0 | 5
25 | CO/C(=C\C=C\c1cc2cc(Cl)c(Cl)cc2[nH]1)C(=O)NCC(C)(C)CN(C)C | 81 | 27 | 35
26 | Nc1nccc2ccc(-c3ccc(NC(=O)Nc4cc(C(F)(F)F)ccc4F)cc3)cc12.O=C(O)C(F)(F)F | 100 | 100 | 99
27 | Cn1cncc1C(=O)NC1CCN(c2ccnc(Nc3ccc(F)cc3)n2)C1 (stereo unspecified) | 97 | 83 | 2

From ChEMBL document CHEMBL1157539, “Thousands of chemical starting points for antimalarial lead identification” (Nature, 2010)
